For the first assay, the target named is Proto-oncogene tyrosine-protein kinase ROS (Homo sapiens) (UniProt P08922). Particulars: at 10 µM.
Proto-oncogene tyrosine-protein kinase ROS (Homo sapiens), sequence (P08922 whole entry): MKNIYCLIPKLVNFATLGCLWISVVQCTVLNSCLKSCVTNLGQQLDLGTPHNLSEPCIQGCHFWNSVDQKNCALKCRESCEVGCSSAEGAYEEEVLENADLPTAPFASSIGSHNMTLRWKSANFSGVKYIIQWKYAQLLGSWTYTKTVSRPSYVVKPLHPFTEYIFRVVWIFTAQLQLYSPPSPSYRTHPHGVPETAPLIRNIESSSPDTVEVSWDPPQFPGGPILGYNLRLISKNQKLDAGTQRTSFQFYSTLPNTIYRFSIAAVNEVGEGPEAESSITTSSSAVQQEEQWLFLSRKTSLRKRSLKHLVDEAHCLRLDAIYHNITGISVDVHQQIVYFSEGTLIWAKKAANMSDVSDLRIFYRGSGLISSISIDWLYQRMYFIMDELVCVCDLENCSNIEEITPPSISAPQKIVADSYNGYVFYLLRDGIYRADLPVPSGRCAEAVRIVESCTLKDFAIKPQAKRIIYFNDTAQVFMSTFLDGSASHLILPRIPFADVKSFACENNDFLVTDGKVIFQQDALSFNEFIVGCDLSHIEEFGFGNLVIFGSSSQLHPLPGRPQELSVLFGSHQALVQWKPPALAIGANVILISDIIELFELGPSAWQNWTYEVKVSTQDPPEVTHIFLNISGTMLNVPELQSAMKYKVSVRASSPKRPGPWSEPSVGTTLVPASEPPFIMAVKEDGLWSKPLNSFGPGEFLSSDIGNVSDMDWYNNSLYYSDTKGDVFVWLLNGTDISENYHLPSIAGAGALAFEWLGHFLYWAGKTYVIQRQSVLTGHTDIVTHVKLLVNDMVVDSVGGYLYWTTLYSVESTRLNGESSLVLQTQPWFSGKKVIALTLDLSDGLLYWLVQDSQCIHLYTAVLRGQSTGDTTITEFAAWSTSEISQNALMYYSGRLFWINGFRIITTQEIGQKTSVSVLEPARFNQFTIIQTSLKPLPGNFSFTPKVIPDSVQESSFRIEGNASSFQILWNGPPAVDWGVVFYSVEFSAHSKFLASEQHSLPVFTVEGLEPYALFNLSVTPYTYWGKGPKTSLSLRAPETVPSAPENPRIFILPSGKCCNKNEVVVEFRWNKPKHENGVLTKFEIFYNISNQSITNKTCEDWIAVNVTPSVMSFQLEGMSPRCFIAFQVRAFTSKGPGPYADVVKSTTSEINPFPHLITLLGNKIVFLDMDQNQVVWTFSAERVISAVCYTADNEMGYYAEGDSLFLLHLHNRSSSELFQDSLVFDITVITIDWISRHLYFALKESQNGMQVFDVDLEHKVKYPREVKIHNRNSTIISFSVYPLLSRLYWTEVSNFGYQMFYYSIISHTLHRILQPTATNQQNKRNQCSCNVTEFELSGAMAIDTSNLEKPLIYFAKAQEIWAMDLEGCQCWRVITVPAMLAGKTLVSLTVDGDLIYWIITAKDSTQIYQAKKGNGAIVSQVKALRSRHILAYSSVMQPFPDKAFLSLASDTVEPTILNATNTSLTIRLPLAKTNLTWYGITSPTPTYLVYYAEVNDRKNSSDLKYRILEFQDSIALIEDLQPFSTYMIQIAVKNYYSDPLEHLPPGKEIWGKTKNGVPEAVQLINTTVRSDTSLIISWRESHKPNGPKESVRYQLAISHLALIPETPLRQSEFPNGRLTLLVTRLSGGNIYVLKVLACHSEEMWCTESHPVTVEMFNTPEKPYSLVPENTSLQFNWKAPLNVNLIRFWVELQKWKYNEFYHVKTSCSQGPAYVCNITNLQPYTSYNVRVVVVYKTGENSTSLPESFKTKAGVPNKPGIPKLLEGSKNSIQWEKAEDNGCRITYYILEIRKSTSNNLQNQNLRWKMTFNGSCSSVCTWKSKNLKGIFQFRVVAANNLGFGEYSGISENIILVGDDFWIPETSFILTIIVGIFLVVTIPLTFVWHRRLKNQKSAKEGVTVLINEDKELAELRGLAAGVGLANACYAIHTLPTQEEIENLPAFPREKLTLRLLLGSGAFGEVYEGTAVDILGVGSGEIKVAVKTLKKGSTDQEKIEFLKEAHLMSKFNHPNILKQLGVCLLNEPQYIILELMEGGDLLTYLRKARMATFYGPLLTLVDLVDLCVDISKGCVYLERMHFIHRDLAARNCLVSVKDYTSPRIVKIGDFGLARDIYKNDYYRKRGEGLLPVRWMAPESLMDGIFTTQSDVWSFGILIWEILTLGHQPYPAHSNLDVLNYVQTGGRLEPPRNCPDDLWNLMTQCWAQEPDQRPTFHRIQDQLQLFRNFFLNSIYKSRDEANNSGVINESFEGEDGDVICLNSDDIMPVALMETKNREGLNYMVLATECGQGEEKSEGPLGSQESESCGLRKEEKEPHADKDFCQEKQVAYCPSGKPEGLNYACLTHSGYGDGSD
Turning to `COc1cc2ncnc(Nc3ccc(NC(=O)c4ccccc4)cc3)c2cc1OC`, the residual activity amounted to 102%. Same read-out and setting: with `Cc1ccc(S(=O)(=O)/C=C/C#N)cc1` the figure was 92%. The same measure, in the same setting: with `Oc1n[nH]c2nnc(-c3c(-c4ccccc4)nn4ccccc34)cc12` the figure was 87%; with `Cc1nc(-c2ccccc2)c(-c2ccncc2)o1`, 97%; with `Oc1ccc(-c2nc(-c3ccc(F)cc3)c(-c3ccncc3)[nH]2)cc1`, 104%.

`COc1cc2ncnc(Nc3ccc(O)c(Br)c3)c2cc1OC`: the residual activity amounted to 84%. Still for that read-out and setting: to `CO[C@H]1C[C@@H]2CC[C@@H](C)[C@@](O)(O2)C(=O)C(=O)N2CCCC[C@H]2C(=O)O[C@H]([C@H](C)C[C@@H]2CC[C@@H](O)[C@H](OC)C2)CC(=O)[C@H](C)/C=C(\C)[C@@H](O)[C@@H](OC)C(=O)[C@H](C)C[C@H](C)/C=C/C=C/C=C/1C` belongs 92%; to `Cn1cnc2cc3c(Nc4cccc(Br)c4)ncnc3cc21`, 98%; to `O=C1NC(=O)c2cc(Nc3ccc(F)cc3)c(Nc3ccc(F)cc3)cc21`, 92%.

In the case of `c1ccc(-c2n[nH]cc2-c2ccnc3ccccc23)nc1`, the residual activity was 93%.

Regarding `O=C1NC(=O)/C(=C\c2ccc3nccnc3c2)S1`, the residual activity came to 99%. For `CO[C@@H]1[C@H](N(C)C(=O)c2ccccc2)C[C@H]2O[C@]1(C)n1c3ccccc3c3c4c(c5c6ccccc6n2c5c31)C(=O)NC4`, the residual activity was determined as 50%. Still for that read-out and setting: to `COc1ccc(OC)c2c(=S)c3ccccc3[nH]c12` belongs 92%. Consider `CC#CC(=O)Nc1cc2c(Nc3ccc(F)c(Cl)c3)ncnc2cn1`, for which the residual activity amounted to 92%. The same measure, in the same setting: to `c1ccc(-c2n[nH]c3c2oc2ccccc23)cc1` belongs 93%; to `Cc1cncc2cccc(S(=O)(=O)N3CCCN(C(=O)CN)C[C@H]3C)c12`, 82%; to `C[C@@H](N)[C@H]1CC[C@H](C(=O)Nc2ccncc2)CC1`, 105%. Same read-out and setting: to `N#CC(C#N)=C(N)/C(C#N)=C/c1ccc(O)cc1` belongs 92%; to `CO[C@H]1[C@@H](OC)C[C@H](C)[C@@H](OC)C2=CC(=O)C=C(NC(=O)/C(C)=C/C=C/[C@H](OC)[C@@H](OC(N)=O)/C(C)=C/[C@@H]1C)C2=O`, 94%. The same measure, in the same setting: to `Oc1ccc(Nc2nc(-c3ccc(Cl)cc3)cs2)cc1` belongs 97%; to `COc1cc2ncnc(Nc3ccc(Oc4ccccc4)cc3)c2cc1OC`, 101%; to `Cc1cc(Nc2nc(-c3ccccc3)nc3ccccc23)n[nH]1`, 40%. In the case of `Nc1n[nH]c2nnc(-c3c(-c4ccccc4)nn4ccccc34)cc12`, the residual activity was determined as 80%. On the same count and under the same terms, with `O=C1Nc2ccc(Br)cc2/C1=C\c1cc2c([nH]1)CCCC2` the figure was 80%; with `Ic1cccc(CSc2nnc(-c3ccncc3)o2)c1`, 75%; with `Cc1cccc(-c2[nH]c(C(C)(C)C)nc2-c2ccc3c(c2)OCO3)n1`, 94%.

Consider `Cn1nc2c3c(cccc31)C(=O)c1ccccc1-2`, for which the residual activity was 88%. On the same count and under the same terms, with `O=c1c2ccccc2[nH]c(=S)n1CCN1CCC(=C(c2ccc(F)cc2)c2ccc(F)cc2)CC1` the figure was 99%; with `Cc1ccc(NC2=CC(=O)c3sc(C)nc3C2=O)cc1`, 88%; with `COc1cc2ncnc(N3CCN(C(=O)Nc4ccc(Oc5ccccc5)cc4)CC3)c2cc1OC`, 86%.

The next assay deals with T1, Tyrosine-protein kinase receptor TYRO3 (Homo sapiens) (UniProt Q06418).
T1 sequence (whole entry): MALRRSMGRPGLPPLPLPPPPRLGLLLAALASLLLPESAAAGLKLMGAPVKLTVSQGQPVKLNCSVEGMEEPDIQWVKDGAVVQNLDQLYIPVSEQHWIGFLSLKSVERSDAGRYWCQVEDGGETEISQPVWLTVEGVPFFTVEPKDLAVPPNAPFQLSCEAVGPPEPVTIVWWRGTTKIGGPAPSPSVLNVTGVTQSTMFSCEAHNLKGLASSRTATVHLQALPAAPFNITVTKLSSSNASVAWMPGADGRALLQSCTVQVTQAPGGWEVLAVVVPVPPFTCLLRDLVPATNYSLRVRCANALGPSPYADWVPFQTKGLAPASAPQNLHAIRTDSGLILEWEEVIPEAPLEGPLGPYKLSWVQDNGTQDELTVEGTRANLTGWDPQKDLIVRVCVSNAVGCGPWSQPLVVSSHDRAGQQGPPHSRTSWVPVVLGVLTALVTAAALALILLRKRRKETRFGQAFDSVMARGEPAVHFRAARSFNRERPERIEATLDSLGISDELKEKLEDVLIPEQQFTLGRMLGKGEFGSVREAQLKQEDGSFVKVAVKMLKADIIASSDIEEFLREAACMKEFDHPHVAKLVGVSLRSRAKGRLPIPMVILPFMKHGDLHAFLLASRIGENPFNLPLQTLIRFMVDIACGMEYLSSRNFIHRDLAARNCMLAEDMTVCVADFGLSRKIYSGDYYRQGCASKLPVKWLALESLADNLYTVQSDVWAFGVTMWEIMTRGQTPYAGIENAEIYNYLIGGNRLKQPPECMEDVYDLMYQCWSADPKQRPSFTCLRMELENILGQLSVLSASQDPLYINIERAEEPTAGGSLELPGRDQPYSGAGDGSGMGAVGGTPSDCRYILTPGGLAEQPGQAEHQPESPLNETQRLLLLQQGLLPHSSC
Particulars: at 1 µM.
With `COc1cc2ncnc(Nc3ccc(NC(=O)c4ccccc4)cc3)c2cc1OC`, the residual activity is 94%.

As to `Cc1ccc(S(=O)(=O)/C=C/C#N)cc1`, the residual activity stood at 107%. In the case of `Oc1n[nH]c2nnc(-c3c(-c4ccccc4)nn4ccccc34)cc12`, the residual activity was 109%. Consider `Cc1nc(-c2ccccc2)c(-c2ccncc2)o1`, for which the residual activity came to 98%. Still for that read-out and setting: with `Oc1ccc(-c2nc(-c3ccc(F)cc3)c(-c3ccncc3)[nH]2)cc1` the figure was 103%; with `COc1cc2ncnc(Nc3ccc(O)c(Br)c3)c2cc1OC`, 38%; with `CO[C@H]1C[C@@H]2CC[C@@H](C)[C@@](O)(O2)C(=O)C(=O)N2CCCC[C@H]2C(=O)O[C@H]([C@H](C)C[C@@H]2CC[C@@H](O)[C@H](OC)C2)CC(=O)[C@H](C)/C=C(\C)[C@@H](O)[C@@H](OC)C(=O)[C@H](C)C[C@H](C)/C=C/C=C/C=C/1C`, 94%. In the case of `Cn1cnc2cc3c(Nc4cccc(Br)c4)ncnc3cc21`, the residual activity was found to be 59%. As to `O=C1NC(=O)c2cc(Nc3ccc(F)cc3)c(Nc3ccc(F)cc3)cc21`, the residual activity was 94%.

With `c1ccc(-c2n[nH]cc2-c2ccnc3ccccc23)nc1`, the residual activity turned out to be 93%. The same measure, in the same setting: to `O=C1NC(=O)/C(=C\c2ccc3nccnc3c2)S1` belongs 89%; to `COc1ccc(OC)c2c(=S)c3ccccc3[nH]c12`, 108%. Same read-out and setting: to `N#CCCc1ccc2c(c1)-c1[nH]c3ccc([N+](=O)[O-])cc3c1CC(=O)N2` belongs 75%. The same measure, in the same setting: with `CC#CC(=O)Nc1cc2c(Nc3ccc(F)c(Cl)c3)ncnc2cn1` the figure was 85%; with `O=C1Nc2ccccc2/C1=C1/Nc2ccccc2/C1=N\OCCC(O)CO` (stereo not given), 52%; with `c1ccc(-c2n[nH]c3c2oc2ccccc23)cc1`, 79%. Take `Cc1cncc2cccc(S(=O)(=O)N3CCCN(C(=O)CN)C[C@H]3C)c12`: the residual activity was 83%. The same measure, in the same setting: with `C[C@@H](N)[C@H]1CC[C@H](C(=O)Nc2ccncc2)CC1` the figure was 123%; with `CO[C@H]1[C@@H](OC)C[C@H](C)[C@@H](OC)C2=CC(=O)C=C(NC(=O)/C(C)=C/C=C/[C@H](OC)[C@@H](OC(N)=O)/C(C)=C/[C@@H]1C)C2=O`, 86%; with `Oc1ccc(Nc2nc(-c3ccc(Cl)cc3)cs2)cc1`, 97%.

As for `COc1cc2ncnc(Nc3ccc(Oc4ccccc4)cc3)c2cc1OC`, the residual activity stood at 14%.

Regarding `COc1cc2ncc(-c3ccccc3)nc2cc1OC`, the residual activity stood at 96%. As to `Cc1cc(Nc2nc(-c3ccccc3)nc3ccccc23)n[nH]1`, the residual activity amounted to 98%. Still for that read-out and setting: with `Nc1n[nH]c2nnc(-c3c(-c4ccccc4)nn4ccccc34)cc12` the figure was 102%; with `Ic1cccc(CSc2nnc(-c3ccncc3)o2)c1`, 112%; with `Cc1cccc(-c2[nH]c(C(C)(C)C)nc2-c2ccc3c(c2)OCO3)n1`, 97%. On the same count and under the same terms, to `Cn1nc2c3c(cccc31)C(=O)c1ccccc1-2` belongs 96%. Same read-out and setting: to `O=c1c2ccccc2[nH]c(=S)n1CCN1CCC(=C(c2ccc(F)cc2)c2ccc(F)cc2)CC1` belongs 82%; to `Cc1ccc(NC2=CC(=O)c3sc(C)nc3C2=O)cc1`, 98%; to `COc1cc2ncnc(N3CCN(C(=O)Nc4ccc(Oc5ccccc5)cc4)CC3)c2cc1OC`, 97%.

The values above are taken from ChEMBL document CHEMBL2218924, “A broad activity screen in support of a chemogenomic map for kinase signalling research and drug discovery” (Biochem J, 2013).
